A short description of experiment [1]: resazurin metabolic signal in HepG2 cells – cell-based, resazurin fluorescence, 24 h, PK04 Diversity Set, profiling panel (AID 1172). Also: test concentration not given here. Conditions: HepG2 viability, higher = more signal. For orientation: Alamar Blue is a resazurin reagent that responds to reducing activity.
Experiment [2] can be described thus: budding yeast growth changes without added modifier – OD600, strain BY4716, 24 h, basal condition, primary screen (AID 1173). To be noted: S. cerevisiae BY4716 growth, OD600, 24 h; higher = more signal, called active from +8 up or from −8 down.
Experiment [3] can be described thus: viability profiling in MM1S myeloma cells – cell-based, resazurin fluorescence, basal, 24 h, PK04 Diversity Set, profiling panel (AID 1174).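 Also: MM1S multiple myeloma cell line; test concentration not given here.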 To be noted: higher = more signal, called active from +8 up or from −8 down.
Experiment [4] addresses Dihydroorotate dehydrogenase (quinone), mitochondrial (Plasmodium falciparum (isolate 3D7)) (UniProt Q08210). Description: inhibition of P. falciparum DHODH – biochemical, C-terminal His tag, absorbance 600 nm, primary screen (AID 1175).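 Also: recombinant parasite enzyme with a five histidine tag at its C terminus; test concentration not given here.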 To be noted: PfDHODH enzyme, DCIP absorbance 600 nm; higher = more signal, called active from +8 up or from −8 down.
The nature of experiment [5]: inhibition of PAO1 biofilm formation – strain PAO1, LB-PBS medium, absorbance 600 nm, primary screen (AID 1176). Also: test concentration not given here. Conditions: P. aeruginosa PAO1 growth/biofilm, A600, 12 h; higher = more signal.
Experiment [6] in a line: growth modulation of vineyard yeast isolate – strain RM11-1a, OD600, basal, 24 h, primary screen (AID 1177).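 Also: cultures grown under basal conditions with no added stressor; test concentration not given here.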 To be noted: S. cerevisiae RM11-1a growth, OD600, 24 h; higher = more signal, called active from +8 up or from −8 down.
Experiment [7] can be described thus: growth of efflux-deficient E. coli DRC39 – strain DRC39, OD650, 24 h, E. coli filamentation inducers, primary screen (AID 1178).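 Also: growth measured as culture turbidity by optical density at 650 nm; test concentration not given here.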 To be noted: E. coli DRC39 acrAB, higher = more signal, called active from +8 up or from −8 down.
Experiment [8] can be described thus: growth of efflux-deficient E. coli DRC39 – strain DRC39, OD650, 48 h, E. coli filamentation inducers, primary screen (AID 1179).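 Also: screen aims at cell division blockers that make cells filament.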 To be noted: E. coli DRC39 delta-acrAB growth, higher = more signal, called active from +8 up or from −8 down.
The nature of experiment [9]: viability profiling in RPMI8226 myeloma cells – cell-based, resazurin fluorescence, basal, 24 h, PK04 Diversity Set, profiling panel (AID 1180).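 Also: RPMI8826 multiple myeloma cell line at 5000 cells per well; test concentration not given here.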 Conditions: higher = more signal.
Experiment [10] concerns the target E3 ubiquitin-protein ligase XIAP (Homo sapiens) (UniProt P98170). Description: small molecules binding XIAP protein – biophysical, small-molecule microarray, fluorescence 635 nm, primary screen (AID 1181).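 Also: score merges 667 nm emission and signal to noise over triplicate slides.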 Conditions: higher = more signal.

Each structure is given as a SMILES string. The source made the active and inactive calls. Unless noted, no rule for the calls is given here.

E3 ubiquitin-protein ligase XIAP (Homo sapiens), sequence (P98170 whole entry, looked up): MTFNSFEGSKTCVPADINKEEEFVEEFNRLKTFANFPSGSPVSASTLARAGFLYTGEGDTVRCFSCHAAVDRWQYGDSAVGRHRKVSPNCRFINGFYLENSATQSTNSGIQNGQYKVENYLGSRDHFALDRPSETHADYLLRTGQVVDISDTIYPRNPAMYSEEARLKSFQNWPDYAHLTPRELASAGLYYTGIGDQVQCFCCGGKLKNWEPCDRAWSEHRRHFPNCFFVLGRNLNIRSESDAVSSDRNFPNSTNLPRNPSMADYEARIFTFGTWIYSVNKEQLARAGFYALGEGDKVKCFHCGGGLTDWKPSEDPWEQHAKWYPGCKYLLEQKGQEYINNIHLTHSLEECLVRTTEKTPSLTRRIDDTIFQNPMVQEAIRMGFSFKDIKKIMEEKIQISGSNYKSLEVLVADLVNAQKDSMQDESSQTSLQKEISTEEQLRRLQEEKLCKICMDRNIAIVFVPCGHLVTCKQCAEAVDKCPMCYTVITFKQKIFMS
Dihydroorotate dehydrogenase (quinone), mitochondrial (Plasmodium falciparum (isolate 3D7)), sequence (Q08210 whole entry, looked up): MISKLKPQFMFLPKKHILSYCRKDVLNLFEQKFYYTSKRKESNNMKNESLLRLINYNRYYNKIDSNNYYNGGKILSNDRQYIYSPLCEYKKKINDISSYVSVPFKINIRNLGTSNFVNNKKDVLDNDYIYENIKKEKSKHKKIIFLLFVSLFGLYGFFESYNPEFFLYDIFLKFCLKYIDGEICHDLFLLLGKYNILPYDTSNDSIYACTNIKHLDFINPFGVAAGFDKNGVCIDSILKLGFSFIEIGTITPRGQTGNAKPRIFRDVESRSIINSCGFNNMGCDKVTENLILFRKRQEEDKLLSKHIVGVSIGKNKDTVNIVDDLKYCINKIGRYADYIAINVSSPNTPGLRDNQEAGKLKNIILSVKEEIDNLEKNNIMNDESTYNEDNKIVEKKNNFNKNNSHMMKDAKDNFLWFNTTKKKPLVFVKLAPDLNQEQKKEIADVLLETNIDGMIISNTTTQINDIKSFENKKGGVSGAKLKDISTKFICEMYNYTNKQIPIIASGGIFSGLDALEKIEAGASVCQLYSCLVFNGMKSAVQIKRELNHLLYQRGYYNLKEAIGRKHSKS

As to `CN(C)CCCCNC(=O)[C@H]1C[C@H]2C(=O)N[C@@H](CCCC[N+](C)(C)C)C(=O)N2[C@H]1c1cccc(OCCO)c1`, the z-score in [1] was 0.49; in experiment [2], 0.168 (inactive); in [3], 0.505 (inactive); in experiment [5], 1.06 (inactive); in experiment [6] it was -0.557 (inactive); in experiment [7] it was -0.163 (inactive). The values for the z-score in experiment [8] and in experiment [9] were -0.853 (inactive) and -0.0588, respectively. In addition, the composite z-score in experiment [4] was -0.119 (inactive); in experiment [10] it was -0.243.
On to `CCOC(=O)C[C@H]1[C@H](OC(=O)c2ccccc2-c2ccccc2)[C@@H](NC(=O)c2ccccc2)c2cc(OCCCO)ccc2N1C(=O)Cc1ccc(OC)cc1`, for which the z-score in [1] was 0.834; in [2] it was 0.606 (inactive); in [3], -0.397 (inactive); in experiment [5], 0.142 (inactive); in experiment [6], 0.143 (inactive); in experiment [7], 0.228 (inactive). The z-score is 0.15 (inactive) in [8] and -0.37 in [9]. The composite z-score in experiment [4] was -0.369 (inactive); in experiment [10] it was 0.0871.
In the case of `NC(=O)[C@@H]1[C@H]2C(=O)O[C@H](c3ccccc3)[C@H](c3ccccc3)N2[C@H](c2ccccc2OCCO)[C@@]12C(=O)Nc1ccc(C#CCCO)cc12`, the z-score was 1.06 in [1]; -1.45 (inactive) in experiment [2]; -0.476 (inactive) in experiment [3]; -0.104 (inactive) in [5]; 0.895 (inactive) in [6]; 0.386 (inactive) in [7]. In addition, the z-score was -0.318 (inactive) in experiment [8] and -1.29 in [9]. The composite z-score is -0.58 (inactive) in experiment [4] and -0.0048 in experiment [10].
On to `CCOC(=O)C[C@H]1[C@H](OC(=O)Cc2ccc3c(c2)OCO3)[C@@H](NC(=O)c2ccccc2)c2cc(OCCCO)ccc2N1C(=O)c1ccc2ccccc2n1`, for which the z-score was -0.287 in experiment [1]; -1.02 (inactive) in [2]; 0.426 (inactive) in experiment [3]; -0.0057 (inactive) in [5]; -1.68 (inactive) in experiment [6]; 0.907 (inactive) in [7]. Also, the z-score in experiment [8] was 0.88 (inactive); in [9], 0.121. Besides, the composite z-score was -1.03 (inactive) in experiment [4] and -0.138 in experiment [10].
Turning to `N#Cc1ccc(NN2C(C(O)c3ccccc3)C=CC3C(=O)N(c4ccccc4)C(=O)C32)cc1` (stereo not given), the z-score in [1] is -0.822; in experiment [2], -1.47 (inactive); in [3], -0.0476 (inactive); in experiment [5] it was 0.158 (inactive); in experiment [6], -0.323 (inactive); in [7], -0.371 (inactive). Further, the z-score was 0.0355 (inactive) in experiment [8] and -1.15 in experiment [9]. The values for the composite z-score in [4] and in experiment [10] were -0.804 (inactive) and -0.0062, respectively.
For `COCCOC(=O)N1C(=O)[C@@]2(c3cc(C#CCCO)ccc31)[C@H](C(=O)N1CCc3cc(OC)c(OC)cc3C1)[C@H]1C(=O)O[C@H](c3ccccc3)[C@H](c3ccccc3)N1[C@@H]2c1ccc(OCCO)cc1`, the z-score is 1.36 in experiment [1]; 0.543 (inactive) in experiment [2]; 0.665 (inactive) in experiment [3]; 2.19 (inactive) in experiment [5]; 0.0817 (inactive) in [6]; 0.443 (inactive) in experiment [7]. In addition, the z-score in experiment [8] is 1.75 (inactive); in experiment [9] it was 0.152. The composite z-score was -1.45 (inactive) in [4] and -0.0412 in [10].
Turning to `CCCC[C@@H](O)C1=C(COc2ccccc2)Cn2c(=O)n(-c3ccccc3)c(=O)n2[C@H]1CO`, the z-score in experiment [1] is -0.196; in [2] it was -4 (inactive); in experiment [3], 0.0088 (inactive); in experiment [5], 0.789 (inactive); in experiment [6] it was -3.57 (inactive); in experiment [7], 1.36 (inactive). Besides, the z-score was 0.0244 (inactive) in experiment [8] and 0.539 in experiment [9]. Further, the results for the composite z-score in [4] and in experiment [10] were -1.05 (inactive) and 0.106, respectively.
Turning to `O=C(NCc1ccccc1)[C@]1(Cc2ccccc2)N=C(c2ccc(OCCCO)cc2)O[C@@H]1c1ccccc1`, the z-score was 0.455 in experiment [1]; 1.41 (inactive) in experiment [2]; -1.91 (inactive) in [3]; 1.19 (inactive) in experiment [5]; 3.75 (inactive) in experiment [6]; 0.653 (inactive) in experiment [7]. Moreover, the z-score in experiment [8] was -0.642 (inactive); in [9] it was -1.79. Further, the composite z-score in [4] was 1.8 (inactive); in [10] it was 0.0871.
Regarding `Cc1cc(C)c(C(O)C2C=CC3C(=O)N(c4ccccc4)C(=O)C3N2Nc2ccc([N+](=O)[O-])cc2)c(C)c1` (stereo not given), the z-score in experiment [1] is -0.221; in [2] it was 0.414 (inactive); in experiment [3] it was -0.237 (inactive); in [5], 1.64 (inactive); in experiment [6], 0.258 (inactive); in experiment [7], -0.777 (inactive). In addition, the z-score was -0.624 (inactive) in experiment [8] and 0.0375 in experiment [9]. The composite z-score in experiment [4] is -0.212 (inactive); in [10], 0.0827.
With `COc1cccc(C[C@H]2C[C@@H](CO[Si](C(C)C)(C(C)C)C(C)C)N3C(=O)[C@]4(C(C)=O)O[C@]23[C@H]2C(=O)N(C)C(=O)[C@H]24)c1`, the z-score was -1.03 in [1]; 2.01 (inactive) in experiment [2]; -0.713 (inactive) in experiment [3]; 1.32 (inactive) in experiment [5]; 0.979 (inactive) in experiment [6]; -0.356 (inactive) in experiment [7]. Further, the figures for the z-score in experiment [8] and in experiment [9] were -0.152 (inactive) and -2.81, respectively. The values for the composite z-score in experiment [4] and in experiment [10] were 0.564 (inactive) and 0.0264, respectively.
On to `C[N+](C)(C)CCCC[C@@H]1NC(=O)[C@@H]2C[C@H](C(=O)NCCCCCNC(=O)CS)[C@H](c3cccc(OCCO)c3)N2C1=O`, for which the z-score is 0.839 in experiment [1]; -0.385 (inactive) in experiment [2]; 0.223 (inactive) in [3]; -0.199 (inactive) in experiment [5]; 0.342 (inactive) in [6]; 0.461 (inactive) in experiment [7]. The z-score in [8] was 0.983 (inactive); in [9], 0.228. Besides, the composite z-score in experiment [4] was 1.09 (inactive); in experiment [10] it was -0.0562.
For the compound `CC(C)NC(=O)[C@@]1(Cc2ccccc2I)c2ccccc2C(=O)N(Cc2ccccc2C(F)(F)F)[C@H]1c1ccc(CO)cc1`, the z-score was 0.406 in experiment [1]; 0.835 (inactive) in experiment [2]; 1.09 (inactive) in [3]; 0.82 (inactive) in experiment [5]; -0.272 (inactive) in [6]; 0.52 (inactive) in [7]. Further, the z-score in experiment [8] is -0.319 (inactive); in experiment [9] it was 0.508. Moreover, the figures for the composite z-score in [4] and in experiment [10] were -0.327 (inactive) and -0.206, respectively.
As to `COCCCNC(=O)[C@@]1(Cc2ccccc2N=[N+]=[N-])N=C(c2ccc(OCCCO)cc2)O[C@H]1c1ccccc1CN=[N+]=[N-]`, the z-score in [1] was -0.859; in [2], -0.255 (inactive); in experiment [3], -1.2 (inactive); in [5], 1.72 (inactive); in [6] it was 0.154 (inactive); in [7], 2.63 (inactive). The z-score in [8] was 0.575 (inactive); in experiment [9], -2.25. For the same compound, the results for the composite z-score in experiment [4] and in experiment [10] were 0.283 (inactive) and -0.183, respectively.

Source of the values: PubChem BioAssay.
